Experimental data reported in PubChem BioAssay (EPA / NIEHS).
Records with an inconclusive call do not appear. Active and inactive are the calls of the source. Rule for the calls: active = hit-call score of the fitted dose curve at least 0.9, where 1 is the maximum; inconclusive = response in the unintended direction; inactive = score below 0.9.

Assay: Tanguay_ZF_120hpf_PIG_legacy: (Legacy) Oregon State University Tanguay Lab 120 Hour Post-fertilization zebrafish Assay for Pigmentation Malformation (AID 2283650)
Description: Tanguay_ZF_120hpf_legacy is a whole embryo, multiplexed endpoint assay using zebrafish larvae exposed for 120 hours post fertilization on a 96-well plate.Tanguay_ZF_120hpf_PIG_legacy is one of one assay component(s) measured or calculated from the Tanguay_ZF_120hpf_legacy assay. It is designed to make measurements of zebrafish development as detected with brightfield microscopy of developing zebrafish embryos.Data from the assay component Tanguay_ZF_120hpf_PIG_legacy was analyzed into 1 assay endpoints. This assay endpoint, Tanguay_ZF_120hpf_PIG_legacy, was analyzed in the positive analysis fitting direction relative to DMSO as the negative control and baseline of activity. Using a type of morphology reporter, gain-of-signal activity can be used to understand changes in developmentals as they relate to the whole embryo. To generalize the intended target to other relatable targets, this assay endpoint is annotated to the zebrafish development intended target family, where the subfamily is embryonic pigmentation.
Zebrafish husbandry: Tropical 5D wild-type adult zebrafish were housed in at an approximate density of 1000 per 100 gallon tank at the Sinnhuber Aquatic Research Laboratory, Oregon State University, Corvallis, OR. Each tank was kept at standard laboratory conditions of 28C on a 14-h light/10-h dark photoperiod in fish water consisting of reverse osmosis water supplemented with a commercially available salt (Instant Ocean). Spawning funnels were placed into the tanks the night prior, and embryos were collected and staged. To increase bioavailability, the chorion was enzymatically removed using pronase (63.6mg/ml, >/= 3.5U/mg, Sigma-Aldrich: P5147) at 4 hours post fertilization (hpf) using a custom automated dechorionator.Chemical exposures: Six hpf dechorionated embryos were placed 1 embryo per well in a 96-well plate prefilled with 90 ul of EM using automated embryo placement systems (AEPS). Ten microliters of each row of dilution plate 2 was added to 2 exposure plates. The final DMSO concentration used was 0.64% (vol/vol). Thirty-two embryos were also exposed to 5uM trimethyltin chloride (positive control). Plates were sealed to prevent evaporation and foil covered to reduce light exposure and kept in a 28C incubator. Embryos were statically exposed until 120 hpf. At 24 hpf, embryos were assessed for photomotor response using a custom photomotor response analysis tool (PRAT) and for developmental toxicity endpoints (MO24: mortality at 24 hpf, DP: developmental progression, SM: spontaneous movement, and NC: notochord distortion). At 120 hpf, locomotor activity was measured using Viewpoint Zebralab and assessed for 18 endpoints. Zebrafish acquisition and analysis program (ZAAP), a custom program designed to inventory, acquire, and manage zebrafish data, was used to collect developmental endpoints as either present or absent (i.e., binary responses were recorded). If mortality occurred for an embryo (at either 24 or 120 hpf), the non-mortality endpoints were not measured.

Row | SMILES | outcome | AC50
1 | CN(C)C(=O)Cl | inactive | 
2 | CC(C)(C)OOC(C)(C)C | inactive | 
3 | ClC1=C(Cl)C2(Cl)C3C(Cl)C(Cl)CC3C1(Cl)C2(Cl)Cl (configuration not stated) | inactive | 
4 | Cc1ccc(O)cc1C | inactive | 
5 | CCC1(c2ccccc2)C(=O)N=C(O)NC1=O (configuration not stated) | inactive | 
6 | CCOc1ccc(C(C)(C)COCc2cccc(Oc3ccccc3)c2)cc1 | inactive | 
7 | c1ccc2c(c1)Nc1ccccc1S2 | inactive | 
8 | O=C(O)C1C(C(=O)O)C2(Cl)C(Cl)=C(Cl)C1(Cl)C2(Cl)Cl (configuration not stated) | inactive | 
9 | Cc1cccc(N)c1 | inactive | 
10 | [N-]=[N+]=[N-] | inactive | 
11 | CSC(C)(C)C=NO | inactive | 
12 | CCC(C)(C)c1ccc(O)cc1 |  | 47.4 µM (active)
13 | ClC(Cl)(Cl)c1ccccc1 | inactive | 
14 | O=C(O)C(Cl)Cl | inactive | 
15 | Nc1ccc(Cl)cc1 | inactive | 
16 | Cc1ccc(N)cc1N | inactive | 
17 | CCOP(=S)(OCC)SCSCC | inactive | 
18 | CC(C)(C)c1ccc(O)cc1 |  | 25.2 µM (active)
19 | O=P1(N(CCCl)CCCl)NCCCO1 (configuration not stated) | inactive | 

Row | SMILES | outcome | AC50
20 | O=P(Oc1ccccc1)(Oc1ccccc1)Oc1ccccc1 | inactive | 
21 | CCCCc1ccccc1 | inactive | 
22 | c1nc[nH]n1 | inactive | 
23 | OCC1CO1 (configuration not stated) | inactive | 
24 | ClC(Cl)c1ccccc1 | inactive | 
25 | Nc1ccc2ccccc2c1 |  | 46.5 µM (active)
26 | COCCOCCO | inactive | 
27 | CCCCCCCc1ccc(O)cc1 | inactive | 
28 | CCOC(=O)c1ccccc1C(=O)OCC | inactive | 
29 | CC(Cl)(Cl)C(=O)O | inactive | 
30 | c1ccc(OP(Oc2ccccc2)Oc2ccccc2)cc1 | inactive | 
31 | CC(Cc1ccc(OCC(=O)O)cc1)NCC(O)c1csc(C(F)(F)F)n1 (configuration not stated) | inactive | 
32 | O=[N+]([O-])c1ccc(Cl)c(Cl)c1 | inactive | 
33 | CCNc1nc(Cl)nc(NC(C)(C)C)n1 | inactive | 
34 | Nc1cc2c3c(c1)C(c1ccccc1)=N[C@@H](NC(=O)c1cccnc1)C(=O)N3CC2 | inactive | 
35 | c1cc2c3c(cccc3c1)CC2 | inactive | 
36 | Cc1ccc([N+](=O)[O-])cc1C | inactive | 
37 | CCCCN(CCCC)SN(C)C(=O)Oc1cccc2c1OC(C)(C)C2 | inactive | 
